This is part of a sample that, as a whole, favours compounds with a hit. Of some 79,000 tested, about 15% had one in any assay. Activity calls are given as the source filed them. Rule as the data show it: active = growth inhibition above about 70%; inactive = the rest.
What was measured:
[1] = NCI Yeast Anticancer Drug Screen. Data for the rad50 strain (AID 155);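 also: 0% = growth of vehicle-only cultures of the same strain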; settings: S. cerevisiae rad50 strain growth inhibition, stronger effect = higher value
Summary of the method: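 Yeast carrying a defined DNA repair defect were exposed to test compounds, and growth was compared with vehicle-treated controls to give percent inhibition.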

[2] = NCI Yeast Anticancer Drug Screen. Data for the mec2-1 strain (AID 157); settings: S. cerevisiae mec2-1 strain, stronger effect = higher value
Summary of the method: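 Growth inhibition is read against vehicle-treated controls after compound exposure of the mec2-1 yeast strain, which is defective in DNA damage repair or cell cycle control.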

[3] = NCI Yeast Anticancer Drug Screen. Data for the sgs1 mgt1 strain (AID 161);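 also: 0% = growth of cultures given vehicle only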; settings: S. cerevisiae sgs1 mgt1 strain, stronger effect = higher value
Summary of the method: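 Growth of a repair-deficient yeast mutant was monitored after compound treatment and expressed as inhibition relative to vehicle-treated cultures.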

[4] = NCI Yeast Anticancer Drug Screen. Data for the cln2 rad14 strain (AID 165);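 also: 0% = growth equal to vehicle treated cultures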; settings: S. cerevisiae cln2 rad14 strain, stronger effect = higher value
Summary of the method: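 Growth inhibition, relative to vehicle-treated controls, is the read-out. The test organism is a yeast strain with defined genetic alterations, cln2 rad14.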

[5] = NCI Yeast Anticancer Drug Screen. Data for the bub3 strain (AID 167); settings: S. cerevisiae bub3 mutant strain, stronger effect = higher value
Summary of the method: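 Compounds were applied to a genetically altered yeast strain carrying a cell-cycle control defect. Growth inhibition was scored against vehicle-treated controls.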

[6] = NCI Yeast Anticancer Drug Screen. Data for the mlh1 rad18 strain (AID 175); settings: S. cerevisiae mlh1 rad18 strain growth inhibition, stronger effect = higher value
Summary of the method: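 Cells of a genetically altered yeast strain, deficient in DNA damage repair, were treated with compound. Their growth was then compared with that of vehicle-treated cultures to give inhibition.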

[7] = at 5.0 µM (retest, dose inferred, filed as 0.5)
[8] = at 50.0 µM (retest, dose inferred, filed as 5.0)

Measured: growth inhibition

O=C(CNc1ccccc1[N+](=O)[O-])Nn1c(-c2ccccc2)nc2ccccc2c1=O
active: [6]; at 50.0 µM 75.5%
inactive: [1]; [7] 20% | [1]; [8] 36% | [1]; at 50.0 µM 59.1% | [2]; [7] 2% | [2]; [8] 33% | [2]; at 50.0 µM 38.5% | [3]; [7] 17% | [3]; [8] 33% | [3]; at 50.0 µM 69% | [4]; [7] 9% | [4]; [8] 35% | [4]; at 50.0 µM 36% | [5]; [7] -8% | [5]; [8] 34% | [5]; at 50.0 µM 46.7% | [6]; [7] 10% | [6]; [8] 48%

O=C(CC1C(=O)c2ccccc2C1=C1C(=O)c2ccccc2C1=O)c1ccccc1 (configuration not stated)
inactive: [1]; [7] -8% | [2]; [7] 22% | [3]; [7] 9% | [4]; [7] 19% | [4]; [8] 69% | [4]; at 50.0 µM 68% | [5]; [7] 11% | [6]; [7] -3%
active: [1]; [8] 71% | [1]; at 50.0 µM 81.8% | [2]; [8] 92% | [2]; at 50.0 µM 89.8% | [3]; [8] 84% | [3]; at 50.0 µM 89.3% | [5]; [8] 94% | [5]; at 50.0 µM 79.2% | [6]; [8] 95% | [6]; at 50.0 µM 74%

Cc1cc(NS(=O)(=O)c2ccc(N)cc2)no1.[Ag]
active: [1]; [7] 99% | [1]; [8] 99% | [1]; at 50.0 µM 99.4% | [2]; [7] 100% | [2]; [8] 99% | [2]; at 50.0 µM 99.7% | [3]; [7] 99% | [3]; [8] 100% | [3]; at 50.0 µM 99.7% | [4]; [7] 99% | [4]; [8] 99% | [4]; at 50.0 µM 99.5% | [5]; [7] 99% | [5]; [8] 99% | [5]; at 50.0 µM 99.7% | [6]; [7] 99% | [6]; [8] 99% | [6]; at 50.0 µM 99.5%

S=C1NCCNC(=S)SS1
inactive: [1]; [7] 40% | [2]; [7] 8% | [3]; [7] 15% | [3]; at 50.0 µM 48.5% | [4]; [7] 7% | [4]; at 50.0 µM 20.2% | [5]; [7] 10% | [6]; [7] 14% | [6]; at 50.0 µM 44.5%
active: [1]; [8] 97% | [1]; at 50.0 µM 93% | [2]; [8] 99% | [2]; at 50.0 µM 77.6% | [3]; [8] 97% | [4]; [8] 98% | [5]; [8] 99% | [5]; at 50.0 µM 98.8% | [6]; [8] 99%

CCOc1ccc(N=Nc2c(C)nn(C(=S)SC)c2OCC)cc1
inactive: [1]; [7] 10% | [1]; [8] 54% | [2]; [7] -7% | [2]; [8] 61% | [3]; [7] 4% | [4]; [7] -13% | [4]; [8] 27% | [5]; [7] -17% | [6]; [7] -24%
active: [1]; at 50.0 µM 99.3% | [2]; at 50.0 µM 99.7% | [3]; [8] 74% | [3]; at 50.0 µM 99.2% | [4]; at 50.0 µM 99.5% | [5]; [8] 72% | [5]; at 50.0 µM 99.3% | [6]; [8] 73% | [6]; at 50.0 µM 99.5%

[Pt].c1ccc([PH+](CC[PH+](CC[PH+](c2ccccc2)c2ccccc2)CC[PH+](c2ccccc2)c2ccccc2)c2ccccc2)cc1
inactive: [1]; [7] 54% | [3]; [7] 28% | [4]; [7] 27% | [6]; [7] 68%
active: [1]; [8] 96% | [1]; at 50.0 µM 89.8% | [2]; [7] 97% | [2]; [8] 98% | [2]; at 50.0 µM 90.7% | [3]; [8] 97% | [3]; at 50.0 µM 91.7% | [4]; [8] 97% | [4]; at 50.0 µM 89.3% | [5]; [7] 93% | [5]; [8] 97% | [5]; at 50.0 µM 89.8% | [6]; [8] 97% | [6]; at 50.0 µM 88.7%

O=C(CN1CCCCC1)CC(O)(C(F)(F)F)C(F)(F)F
inactive: [1]; [7] 29% | [1]; [8] 39% | [1]; at 50.0 µM 5.85% | [2]; [7] 20% | [2]; [8] 33% | [2]; at 50.0 µM 8.45% | [3]; [7] 10% | [3]; [8] 20% | [3]; at 50.0 µM 6.25% | [4]; [7] 2% | [4]; [8] 50% | [4]; at 50.0 µM 15.6% | [5]; [7] 11% | [5]; [8] 23% | [5]; at 50.0 µM 7.5% | [6]; [7] 31% | [6]; [8] 34%
active: [6]; at 50.0 µM 77.3%

CCCCCCC/C=C\C(=O)O
inactive: [1]; [7] 0% | [1]; [8] 13% | [1]; at 50.0 µM 35.5% | [2]; [7] 4% | [2]; [8] 32% | [2]; at 50.0 µM 17.9% | [3]; [7] 1% | [3]; [8] 38% | [3]; at 50.0 µM 33.6% | [4]; [7] 4% | [4]; [8] 25% | [4]; at 50.0 µM 38.9% | [5]; [7] 5% | [5]; [8] 23% | [5]; at 50.0 µM 6.4% | [6]; [7] 1% | [6]; [8] 36%
active: [6]; at 50.0 µM 74.5%

c1cc2c(c3c1CN(C1CCCCC1)CO3)OCN(C1CCCCC1)C2
inactive: [1]; [7] 2% | [1]; [8] 19% | [1]; at 50.0 µM -11% | [2]; [7] 4% | [2]; [8] 10% | [2]; at 50.0 µM -29.6% | [3]; [7] 6% | [3]; [8] 16% | [3]; at 50.0 µM 32.1% | [4]; [7] -12% | [4]; [8] 16% | [4]; at 50.0 µM -27.2% | [5]; [7] 5% | [5]; [8] 28% | [5]; at 50.0 µM 65% | [6]; [7] 6% | [6]; [8] 10% | [6]; at 50.0 µM 12.4%

— PubChem BioAssay (NCI)
